# Measured values: PubChem BioAssay (NCATS)
# Records with an inconclusive call do not appear. Where a call stands in place of a potency, no number is given. Values without a mark were called inactive. Activity calls are given as the source filed them. The call rests on the fitted dose curve; in most records, active means well fitted curve in the direction sought with a large enough effect; inconclusive means small, poorly fitted or top-dose-only effect, or another doubt; inactive means no such curve, though single readings can be large; an effect the other way counts as inactive or inconclusive.
# Legend:
# [1] = test system: Zika virus NS2B-NS3 protease; test: Primary screen GU AMC qHTS for Zika virus inhibitors (AID 1347154); further: nearly all actives have a fitted effect of over 70% in size; further: potency means the concentration at half of the fitted maximal effect
# How it was run: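 Fluorogenic AMC-substrate cleavage by noncovalent NS2B-NS3 protease complex (25 nM, pH 8.0 Tris buffer with Tween 20) followed for 15 minutes at room temperature (~20% conversion). Percent inhibition from ex340/em450 signal change, fitted by 4-parameter Hill equation.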
# [2] = test system: Zika virus NS2B-NS3 protease (unlinked complex); test: Primary screen GU Rhodamine qHTS for Zika virus inhibitors: Unlinked NS2B-NS3 protease assay (AID 1347159); further: nearly all actives have a fitted effect of over 60% in size
# How it was run: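 Noncovalent NS2B hydrophilic domain/NS3 protease complex (25 nM final) in 10 mM Tris-HCl pH 8.0, 0.01% Tween 20, preincubated 15 min with compounds (up to 114 microM), then 1.5 microM Rhodamine110 substrate. Fluorescence change over 15 min fitted to 4-parameter Hill.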
# [3] = test system: Zika virus NS2B-NS3 protease (linked construct); test: Primary screen NINDS Rhodamine qHTS for Zika virus inhibitors (AID 1347160); further: nearly all actives have a fitted effect of over 55% in size
# How it was run: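 Purified NS2B-NS3 protease with the NS2B hydrophilic domain joined by a flexible linker (25 nM) in 10 mM Tris-HCl pH 8.0, 0.01% Tween 20, preincubated 15 min at RT with compound; Rhodamine110 peptide substrate 1.5 µM; fluorescence change over 15 min; 4-parameter Hill fit.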
# [4] = qHTS to identify inhibitors of the type 1 interferon - major histocompatibility complex class I in skeletal muscle: primary screen against the NCATS Mechanism Interrogation Plate v5.0 (MIPE) Libary (AID 1347411); further: nearly all actives have a fitted effect of over 65% in size; further: potency means the concentration at half of the fitted maximal effect
# How it was run: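 Immortalized human C25cl48 myoblasts with HiBit knocked into endogenous HLA-B*08:01 were stimulated with 4.0 ng/ml IFN-beta and exposed to compounds (11-point 1:3 titration, top 46 uM final) for 24 hrs at 37 C; HiBiT lytic luminescence measured.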
# [5] = target: Protein phosphatase 1D (Homo sapiens) (UniProt O15297); test: RapidFire Mass Spectrometry qHTS Assay for Modulators of WT P53-Induced Phosphatase 1 (WIP1) (AID 1347424);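 further: amount of dephosphorylated VEPPL-S-QETFS peptide product formed by WIP1; series mostly up to about 63 µM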
# Protein phosphatase 1D (Homo sapiens), sequence (O15297 whole entry, looked up): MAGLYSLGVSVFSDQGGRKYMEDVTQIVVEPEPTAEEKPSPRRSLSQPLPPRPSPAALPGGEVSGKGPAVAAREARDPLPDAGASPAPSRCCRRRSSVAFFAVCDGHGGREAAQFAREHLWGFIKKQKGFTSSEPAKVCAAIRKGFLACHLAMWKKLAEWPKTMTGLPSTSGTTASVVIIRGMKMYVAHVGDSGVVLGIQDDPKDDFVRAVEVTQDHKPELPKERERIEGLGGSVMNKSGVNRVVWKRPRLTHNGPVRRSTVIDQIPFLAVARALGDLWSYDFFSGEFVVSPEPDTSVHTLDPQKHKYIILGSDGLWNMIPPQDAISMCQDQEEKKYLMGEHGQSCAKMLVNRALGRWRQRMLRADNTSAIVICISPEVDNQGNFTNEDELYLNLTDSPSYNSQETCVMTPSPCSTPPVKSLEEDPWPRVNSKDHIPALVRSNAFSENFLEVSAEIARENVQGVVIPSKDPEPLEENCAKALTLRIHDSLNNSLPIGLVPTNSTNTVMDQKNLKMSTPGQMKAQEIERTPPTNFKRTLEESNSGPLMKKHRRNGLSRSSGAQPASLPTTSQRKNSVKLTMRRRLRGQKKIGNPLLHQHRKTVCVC
# How it was run: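 10 nM WIP1 + cpd, 1 h RT; + 2 uM VEPPL-pS-QETFS, 5 min RT; stop 0.5% formic acid; labelled product standard 1 uM; RapidFire MS. Buffer 50 mM Tris pH 7.5, 30 mM MgCl2, 1 mM TCEP.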
# [6] = target: Lysine-specific demethylase 5B (Homo sapiens) (UniProt Q9UGL1); test: Optimization screen for KDM5B Histone Demethylases FDH coupled qHTS against the LOPAC library (AID 1347166)
# Lysine-specific demethylase 5B (Homo sapiens), sequence (Q9UGL1 whole entry, looked up): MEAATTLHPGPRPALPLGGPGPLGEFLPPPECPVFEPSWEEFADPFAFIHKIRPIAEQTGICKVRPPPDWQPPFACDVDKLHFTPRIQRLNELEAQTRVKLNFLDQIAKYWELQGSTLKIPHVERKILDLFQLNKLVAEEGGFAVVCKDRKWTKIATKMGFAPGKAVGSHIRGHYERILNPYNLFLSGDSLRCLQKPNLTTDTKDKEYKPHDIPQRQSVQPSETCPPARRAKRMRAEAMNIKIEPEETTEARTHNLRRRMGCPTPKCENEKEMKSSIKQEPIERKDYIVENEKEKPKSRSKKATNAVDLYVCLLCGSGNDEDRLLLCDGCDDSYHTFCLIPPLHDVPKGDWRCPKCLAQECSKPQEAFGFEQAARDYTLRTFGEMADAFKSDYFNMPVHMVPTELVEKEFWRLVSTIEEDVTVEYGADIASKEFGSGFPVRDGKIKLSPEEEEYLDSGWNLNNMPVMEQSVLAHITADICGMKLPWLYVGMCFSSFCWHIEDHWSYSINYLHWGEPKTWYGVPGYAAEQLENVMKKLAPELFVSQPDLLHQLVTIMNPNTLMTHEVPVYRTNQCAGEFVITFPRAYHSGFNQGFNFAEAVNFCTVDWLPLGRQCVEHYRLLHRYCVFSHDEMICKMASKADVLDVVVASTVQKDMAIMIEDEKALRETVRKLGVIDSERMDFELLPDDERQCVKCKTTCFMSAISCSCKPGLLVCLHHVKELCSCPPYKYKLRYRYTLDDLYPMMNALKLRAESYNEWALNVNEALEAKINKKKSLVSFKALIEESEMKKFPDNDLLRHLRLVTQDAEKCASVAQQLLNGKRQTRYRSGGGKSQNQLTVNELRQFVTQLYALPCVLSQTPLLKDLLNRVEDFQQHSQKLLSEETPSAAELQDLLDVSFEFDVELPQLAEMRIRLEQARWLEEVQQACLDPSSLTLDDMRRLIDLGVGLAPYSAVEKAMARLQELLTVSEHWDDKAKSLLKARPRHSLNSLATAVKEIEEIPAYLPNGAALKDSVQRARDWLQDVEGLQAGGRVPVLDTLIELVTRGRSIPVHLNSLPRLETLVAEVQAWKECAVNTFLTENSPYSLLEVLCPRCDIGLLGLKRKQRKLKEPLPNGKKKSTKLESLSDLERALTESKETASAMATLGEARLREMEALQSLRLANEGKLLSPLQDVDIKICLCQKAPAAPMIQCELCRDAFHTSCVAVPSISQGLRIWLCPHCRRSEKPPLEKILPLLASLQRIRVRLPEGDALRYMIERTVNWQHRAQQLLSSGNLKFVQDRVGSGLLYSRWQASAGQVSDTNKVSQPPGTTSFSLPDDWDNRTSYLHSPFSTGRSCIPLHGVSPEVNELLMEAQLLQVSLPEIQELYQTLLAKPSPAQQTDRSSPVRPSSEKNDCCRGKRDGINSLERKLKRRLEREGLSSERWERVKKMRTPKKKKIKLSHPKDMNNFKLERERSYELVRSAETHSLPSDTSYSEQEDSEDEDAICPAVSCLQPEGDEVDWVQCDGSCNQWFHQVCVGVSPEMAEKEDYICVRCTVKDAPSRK
# How it was run: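 KDM5BDeltaAP (200nM final) preincubated 10 min with compound, then 12.5uM H3K4Me3, 25uM a-ketoglutarate, ascorbate, Fe(II), NAD+ and FDH added; 50mM HEPES pH 7.5, 0.01% Tween-20. NADH fluorescence (340/450 nm) change over 30 min, room temperature.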
smiles,measurement,setting,value
C[C@@H](N)c1ccc(C(=O)Nc2ccnc3[nH]ccc23)cc1,Potency,[1],inactive
same,Potency,[2],inactive
same,Potency,[3],inactive
same,Potency,[4],16.5 µM (active)
CC(=O)Nc1cccc(-n2c(=O)n(C3CC3)c(=O)c3c(Nc4ccc(I)cc4F)n(C)c(=O)c(C)c32)c1,Potency,[1],inactive
same,Potency,[2],inactive
same,Potency,[3],inactive
same,Potency,[4],inactive
O=C(CCCN1CCN(c2ccc(F)cc2)CC1)NC1c2ccccc2CSc2ccccc21 (centres undefined),Potency,[1],inactive
same,Potency,[2],inactive
same,Potency,[5],inactive
NC(=O)c1ccc(N(C(N)=O)c2c(F)cccc2F)nc1-c1ccc(F)cc1F,Potency,[1],inactive
same,Potency,[2],inactive
same,Potency,[3],inactive
same,Potency,[4],inactive
c1ccc(-c2oc3ncnc(NC[C@@H]4CCCO4)c3c2-c2ccccc2)cc1,Potency,[1],30.4 µM (active)
same,Potency,[2],inactive
same,Potency,[3],inactive
same,Potency,[4],inactive
C[C@H]1O[C@@H](n2cc(F)c(=O)[nH]c2=O)[C@H](O)[C@H]1O,Potency,[1],inactive
same,outcome,[6],inactive
NS(=O)(=O)c1cc(Cl)c(Cl)c(S(N)(=O)=O)c1,Potency,[1],inactive
same,Potency,[2],inactive
same,Potency,[4],inactive
CCCCC(F)(F)[C@@]1(O)CC[C@H]2[C@H](CC(=O)[C@@H]2CCCCCCC(=O)O)O1,Potency,[1],inactive
same,Potency,[2],inactive
same,Potency,[4],inactive
C[C@@]1(c2cc(-c3cncnc3)c(F)cc2F)CCSC(N)=N1,Potency,[1],inactive
same,Potency,[2],inactive
same,Potency,[4],inactive
CNC(=O)c1c(-c2ccc(F)cc2)oc2cc(N(CCO)S(C)(=O)=O)c(C3CC3)cc12,Potency,[1],27.1 µM (active)
same,Potency,[2],inactive
same,Potency,[4],inactive
CCN(CCO)CCCOc1ccc2c(Nc3cc(CC(=O)Nc4cccc(F)c4)[nH]n3)ncnc2c1,Potency,[1],inactive
same,Potency,[2],inactive
same,Potency,[4],inactive
CN[C@@H](C)[C@H]1[C@H](O)C[C@@]2(C)[C@@H]3CC[C@H]4C(C)(C)[C@@H](NC)CC[C@@]45C[C@@]35CC[C@]12C,Potency,[1],inactive
same,"activity change, negative = inhibition",[2],119% [at 19.1 µM]
same,"activity change, negative = inhibition",[4],36.7% [at 8.44 µM]
